This is one part of a sample in which hits are shown more often than they occur.
DT40 TDP1 no CPT: qHTS for Inhibitors of human tyrosyl-DNA phosphodiesterase 1 (TDP1): qHTS in cells in absence of CPT | DT40 Tdp1-/- hTDP1 cells, no CPT, ATP luminescence, 48 h | Potency, µM (doses to about 46.2 µM), inactives show at the highest dose activity change, negative = growth inhibition, usual class: inhibitors | actives 15% (n = 420,000) | AID 686978, 2013; also: potency is read from the fitted curve at half-maximal effect; nearly all actives have a fitted effect of over 55% in size
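Camptothecin absent (DMSO only). Human TDP1-complemented DT40 knockout cells, 400 cells/well, 37 °C for minimum 48 hr; ATP measured via CellTiter-Glo, 30 min dark incubation, luminescence.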
IL1B secr inh: qHTS for Inhibitors of Inflammasome Signaling: IL-1-beta AlphaLISA Primary Screen. actives 4.7% (n = 360,000). THP-1 LPS/ATP IL-1B secretion, AlphaLISA, 16 h; hits give low values. activity change, % at 57.5 µM. AID 743279, 2014; in the data active = activity change below about -50%; inconclusive = mostly about -30% to -49%
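THP-1 cells pretreated 1 hr with compounds (up to 57.5 uM final), then stimulated with LPS (250 ng/mL final) plus ATP (1.25 mM final); secreted IL-1B measured by AlphaLISA after 16 hr, decreased signal indicating inhibition.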
12-LOX inh: Primary qHTS assay for inhibitors of human arachidonate 12S-lipoxygenase (ALOX12): Round 2. Polyunsaturated fatty acid lipoxygenase ALOX12 (Homo sapiens), P18054. purified 12hLO, xylenol orange hydroperoxide absorbance. Potency, µM (top dose mostly 108 µM), for inactives: top-dose activity change, negative = inhibition, usual class: inhibitors. actives 1.1% (n = 580,000). AID 1671190, 2021; also: potency is read from the fitted curve at half-maximal effect
Target sequence (P18054 whole entry, looked up): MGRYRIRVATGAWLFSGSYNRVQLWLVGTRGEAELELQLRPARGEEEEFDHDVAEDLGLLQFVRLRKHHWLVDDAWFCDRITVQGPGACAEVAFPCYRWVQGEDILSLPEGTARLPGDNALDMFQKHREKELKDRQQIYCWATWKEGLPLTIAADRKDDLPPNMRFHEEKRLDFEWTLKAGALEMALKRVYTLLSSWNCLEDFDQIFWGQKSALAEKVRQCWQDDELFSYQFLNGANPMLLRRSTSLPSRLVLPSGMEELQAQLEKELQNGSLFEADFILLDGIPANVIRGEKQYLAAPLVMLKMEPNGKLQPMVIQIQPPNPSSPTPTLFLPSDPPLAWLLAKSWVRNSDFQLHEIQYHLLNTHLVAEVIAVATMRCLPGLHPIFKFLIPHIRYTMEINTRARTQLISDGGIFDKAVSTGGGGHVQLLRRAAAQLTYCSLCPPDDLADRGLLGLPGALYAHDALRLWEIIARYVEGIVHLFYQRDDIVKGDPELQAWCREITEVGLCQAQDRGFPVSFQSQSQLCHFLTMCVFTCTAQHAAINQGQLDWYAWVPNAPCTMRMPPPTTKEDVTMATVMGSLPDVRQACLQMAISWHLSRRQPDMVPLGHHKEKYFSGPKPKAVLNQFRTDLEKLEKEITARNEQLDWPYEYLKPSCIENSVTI
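Purified human 12hLO (150 nM final) in 25 mM Hepes, 0.01% Triton X-100, pH 7.0 was preincubated 15 min at room temperature with compound. Then 40 uM arachidonic acid was added, 30 min. Hydroperoxide was read by Fe-XO absorbance ratio 573/405 nm.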
HT1080 IDH1KD tx: qHTS for induction of synthetic lethality in tumor cells producing 2HG: qHTS for the HT-1080-IDH1KD cell line | HT-1080 IDH1 knockdown viability, ATP luminescence, 48 h | Potency, µM (highest dose often 46.1 µM), for inactives: top-dose activity, negative = toxicity, most hits filed as cytotoxic | actives 2% (n = 360,000);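 also: potency is read from the fitted curve at half-maximal effect; 0% = DMSO wells and -100% = cell-free medium wells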
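After a 2 h attachment period, IDH1KD HT-1080 cells took pin-transferred compound for 48 h at 37 °C; ATP-based luminescence after 10 min room-temperature reagent incubation reported viability.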
HT1080-NT tox: qHTS for induction of synthetic lethality in tumor cells producing 2HG: qHTS for the HT-1080-NT fibrosarcoma cell line | Potency, µM (top dose mostly 46.1 µM), for inactives: at the highest dose activity, negative = less viability, actives largely listed as cytotoxic | HT-1080-NT fibrosarcoma viability, CellTiter-Glo ATP luminescence, 48 h | actives 1.6% (n = 360,000);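 also: NT is the 2HG producing partner of a matched IDH1 knockdown line; potency is read from the fitted curve at half-maximal effect; 0% = DMSO-treated cells and -100% = media-only wells without cells; nearly all actives have a fitted effect of over 55% in size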
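A 48-hour cytotoxicity screen used HT-1080-NT cells plated 2 hours before compound delivery. ATP-based CellTiter-Glo luminescence measured viability, normalized to DMSO and no-cell controls.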
DT40 TDP1 CPT: qHTS for Inhibitors of human tyrosyl-DNA phosphodiesterase 1 (TDP1): qHTS in cells in presence of CPT | chicken DT40 Tdp1-/-;hTDP1 cells + 20 nM CPT, ATP luminescence, 48 h | Potency, µM (series often up to 46.2 µM), for inactives: at the highest dose activity change, negative = growth inhibition, usual class: inhibitors | actives 12% (n = 420,000) | AID 686979, 2013; also: potency is read from the fitted curve at half-maximal effect; nearly all actives have a fitted effect of over 55% in size
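Chicken DT40 Tdp1-/- cells stably complemented with human TDP1 were seeded at 400 cells/well in medium containing 20 nM camptothecin, exposed to pin-transferred compounds, and grown at 37 °C for at least 48 hr. Viability was read as ATP luminescence.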
Numbers without * were called inactive; ? = inconclusive; . = not tested or not shown; [ ] = dose if it differs, or a comment. Unless noted, calls follow the shape of the dose curve; as a rule, active = well fitted curve in the direction sought with a large enough effect; inconclusive = small, poorly fitted or top-dose-only effect, or another doubt; inactive = no such curve, though single readings can be large; an effect the other way counts as inactive or inconclusive. Unless noted, % is scaled to controls: 0 for no effect and ±100 for the full control effect.

SMILES	DT40 TDP1 no CPT	IL1B secr inh	12-LOX inh	HT1080 IDH1KD tx	HT1080-NT tox	DT40 TDP1 CPT
CN(CC1CCOCC1)S(=O)(=O)Cc1ccccc1Cl	.	.	19.4%	.	.	.
Cc1ccc(SC(=O)c2ccccc2)cc1	.	.	36.8%	.	.	.
CS(=O)(=O)Nc1ccccc1NS(C)(=O)=O	-10.9%	-58.4*	?	1.9%	0.3%	-1.4%
CC(C)C(=O)N1CCC2(CC1)OC(=O)N(CCOc1ccccc1)C2(C)c1cccnc1 (centres undefined)	.	.	-13.7%[176 µM]	.	.	.
COc1ccccc1C(=O)NC1CCN(c2cc(-c3ccccc3)[nH]n2)C1 (centres undefined)	.	.	27.3%	.	.	.
CCN1CCN(S(=O)(=O)c2ccc(C(=O)Nc3sc4c(c3C(N)=O)CCN(CC)C4)cc2)CC1	-17.8%	-13.7	40.6%	-12.5%	-8.0%	?
CC(=O)c1sc(Nc2ccccc2)nc1C	-15.5%	29.3	-1.2%	6.6%	6.3%	-20.3%
CCC1CCc2nc3sc(C(=O)Nc4cccc(C(F)(F)F)c4)c(N)c3cc2C1 (centres undefined)	18.4µM*	.	-15.0%	.	.	?
Cc1ccc(Sc2ncnc(N)c2[N+](=O)[O-])cc1	?	-26.9	-22.8%	-0.1%	-19.8%	-25.9%
COc1ccc2[nH]c(=O)c(CN(CCc3ccccc3)Cc3nnnn3CC3CCCO3)cc2c1 (centres undefined)	29.1µM*	-16.6	-14.7%	-6.8%[9.24 µM]	?	6.51µM*
Cc1ccc(Cn2ncc3c(N4CCN(C)CC4)ncnc32)cc1	10.3µM*	1.7	2.5%	-4.0%	-8.2%	?
Cc1ccc(C)c(S(=O)(=O)Nc2ccc3oc(C)c(C(=O)O)c3c2)c1	0.9%	24.8	4.2%	-2.2%	28.7%	2.8%
COc1ccc(OC)c(NC(=O)Nc2ccc(Cl)cc2)c1	-26.8%	-65.7*	.	-15.1%	-27.3%	-22.4%
COc1ccc(CCNC(=O)CC(c2ccccc2)c2cc(C)ccc2O)cc1OC (centres undefined)	13µM*	0.0	.	-12.7%	-22.1%	25.9µM*
COc1ccc2c(c1)/C(=N/OC(=O)c1cc(SC)ccc1Cl)CCC2	.	.	-3.9%	.	.	.
COc1ccc(Oc2c(C)oc3cc(OCC(=O)N4CCCC4)ccc3c2=O)cc1	.	.	-10.9%	.	.	.
COc1ccc(CCNC(=O)C(=O)NCc2ccccc2)cc1OC	5.17µM*	32.4	273.5%	20.6µM*	16.4µM*	5.17µM*
COc1ccc(C(=O)OCC(=O)c2c[nH]c3ccccc23)cc1OC	-2.3%	38.4	0.0%	-15.8%	-6.5%	-4.6%
O=C(Nc1ccn(CCCNCCN2CCOCC2)c(=O)n1)OCc1ccccc1	-93.2%	6.2	25.0%	0.4%	1.3%	-103.1%
CCSc1ccc([C@@H]2[C@@H]3C(=O)N(CC)C(=O)[C@@H]3[C@]3(C(=O)OC)CCCCN23)cc1	23.1µM*	12.9	-16.8%	-13.6%	-10.1%	16.4µM*
CC(=O)Nc1cc(C(=O)COC(=O)c2ccc3ccccc3c2)ccc1O	.	.	-3.1%	.	.	.
O=c1[nH]cnc2scc(-c3ccc(-c4ccccc4)cc3)c12	?	-68.2*	-3.3%	6.3%	-1.4%	-22.6%
COc1ccc(C(=O)Nc2ccc(C)cc2C(=O)c2ccccc2)cc1	-20.8%	-73.5*	-5.2%	-0.8%	-0.7%	-8.7%

Assay outcomes: PubChem BioAssay, National Center for Advancing Translational Sciences (NCATS)
